# In PubChem BioAssay (EPA / NIEHS):
# The source made the active and inactive calls. How the source made its calls: active means hit-call score of the fitted dose curve at least 0.9, where 1 is the maximum; inactive means score below 0.9.
# Columns and labels:
# [1] = APR_HepG2_P-H2AX_72hr: Apredica 72-hour HepG2 Assay for H2AX Phosphorylation (AID 2282916); settings: imaging, actives raise or lower the signal;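 further: phospho-histone H2A.x immunostain intensity per cell marking DNA damage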
# In short: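 Phospho-histone H2A.x immunofluorescence, multiplexed with Hoechst and c-Jun, quantified by high-content imaging. Compounds applied to HepG2 for 72 h across ten concentrations (0.39–200 uM, 0.5% DMSO), in duplicate; DMSO baseline.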
# [2] = APR_HepG2_MitoMembPot_72hr: Apredica 72-hour HepG2 Assay for Mitochondrial Membrane Potential (AID 2282917); settings: imaging, actives raise or lower the signal
# In short: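 HepG2 cells dosed 72 hr with compound at 0.39–200 uM in duplicate, 0.5% v/v DMSO final. Mitochondria stained with 250 nM MitoTracker Red CMXRos for 30 min before formaldehyde fixation, imaged by high-content fluorescence; bidirectional fit versus DMSO.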
# [3] = APR_HepG2_MitoticArrest_72hr: Apredica 72-hour HepG2 Assay for Mitotic Arrest (AID 2282918); settings: high-content imaging, actives raise or lower the signal
# In short: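 Mitotic arrest in HepG2 is scored from phospho-histone H3 staining after 72 hr dosing across 0.39–200 uM, with DMSO at 0.5% v/v. Nuclei are identified by Hoechst 33342 and fluorescence intensity is quantified per cell.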
# [4] = APR_HepG2_MicrotubuleCSK_72hr: Apredica 72-hour HepG2 Assay for Microtubule CSK Stabilty (AID 2282919); settings: HepG2 microtubule cytoskeleton, high-content imaging, actives raise or lower the signal
# In short: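 HepG2, 72 hr cmpd exposure, 0.39–200 uM (10 pts, duplicate), 0.5% DMSO. 3.7% formaldehyde fix, 0.5% Triton perm, anti-alpha-tubulin/Cy5 plus Hoechst. HCS fluorescence intensity; bidirectional fit vs DMSO baseline; taxol as positive control.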
# [5] = APR_HepG2_P-H2AX_24hr: Apredica 24-hour HepG2 Assay for H2AX Phosphorylation (AID 2282920); settings: high-content imaging, actives raise or lower the signal
# In short: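 Signal comes from a FITC-labeled secondary detecting phospho-histone H2A.x in fixed HepG2 cells, quantified by automated imaging at 20x. Dosing ran 24 hr across 0.39–200 uM with 0.5% v/v DMSO.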
# [6] = APR_HepG2_StressKinase_72hr: Apredica 72-hour HepG2 Assay for Stress Kinase (AID 2282921); settings: HepG2 stress kinase (phospho-c-Jun) imaging, actives raise or lower the signal
# In short: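 Stress kinase signal is phospho-c-Jun immunofluorescence (1:500 primary, Cy3 secondary) in fixed, permeabilized human HepG2 cells imaged at 20x. Exposure lasted 72 hr over ten concentrations from 0.39 to 200 uM, 0.5% DMSO, in duplicate. Bidirectional fit versus DMSO.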
# [7] = APR_HepG2_StressKinase_24hr: Apredica 24-hour HepG2 Assay for Stress Kinase (AID 2282922); settings: HepG2 stress kinase (phospho-c-Jun) imaging, actives raise or lower the signal
# In short: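 Read-out: phospho-c-Jun immunofluorescence (Cy3 secondary) quantified by high-content imaging at 20x, nuclei defined by Hoechst 33342. Human HepG2 liver cells dosed 24 hr, 0.39–200 uM, DMSO 0.5% v/v; gain or loss of signal fitted relative to DMSO.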
# [8] = APR_HepG2_p53Act_72hr: Apredica 72-hour HepG2 Assay for p53 Activation (AID 2282923); settings: high-content imaging, actives raise or lower the signal;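 further: average cellular p53 protein immunofluorescence intensity in HepG2 cells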
# In short: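 After 72 h with compound (ten points, 0.39 to 200 uM, final DMSO 0.5% v/v), fixed HepG2 cells were labelled with sheep anti-p53 and Hoechst 33342 and imaged; gain or loss versus DMSO scored.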
# [9] = APR_HepG2_MitoMass_72hr: Apredica 72-hour HepG2 Assay for Mitochondrial Mass (AID 2282924); settings: high-content imaging, actives raise or lower the signal;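 further: MitoTracker Red CMXRos stain intensity per cell imaged as mitochondrial mass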
# In short: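 Read-out: MitoTracker Red fluorescence intensity from automated imaging (20x, six fields per well) in human HepG2 liver cells. Dosing ran 72 hr, 0.39–200 uM, 0.5% DMSO; bidirectional curve fitting versus DMSO baseline.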
# [10] = APR_HepG2_NuclearSize_72hr: Apredica 72-hour HepG2 Assay for Nuclear Size (AID 2282925); settings: high-content imaging, actives raise or lower the signal
# In short: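 Read-out: nuclear diameter from Hoechst 33342 images (ArrayScan, 20x, six fields/well), via cell-cycle image analysis. HepG2 were dosed 0.39–200 uM for 72 hr in 0.5% DMSO. Bidirectional fit relative to DMSO.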
# [11] = ATG_CRE_CIS: Attagene CIS-FACTORIAL HepG2 Assay for human cAMP Responsive Element (CRE) binding protein 3 (AID 2282926); settings: HepG2 CRE cis-reporter, Attagene multiplexed mRNA; actives raise or lower the signal
# In short: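 Cells carrying cis-regulated reporter constructs respond through their own endogenous factors. After 24 h treatment, RNA is reverse-transcribed, amplified, labelled and sized by capillary electrophoresis; up- and down-regulation are both scored against vehicle.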
# [12] = target: CCAAT/enhancer-binding protein beta (Homo sapiens) (UniProt P17676); experiment: ATG_C_EBP_CIS: Attagene CIS-FACTORIAL HepG2 Assay for human CCAAT/Enhancer Binding Protein (C/EBP) beta (AID 2282927); settings: HepG2 Attagene cis-factorial transcription factor reporter; actives raise or lower the signal
# Sequence of CCAAT/enhancer-binding protein beta (Homo sapiens) (P17676 whole entry, looked up): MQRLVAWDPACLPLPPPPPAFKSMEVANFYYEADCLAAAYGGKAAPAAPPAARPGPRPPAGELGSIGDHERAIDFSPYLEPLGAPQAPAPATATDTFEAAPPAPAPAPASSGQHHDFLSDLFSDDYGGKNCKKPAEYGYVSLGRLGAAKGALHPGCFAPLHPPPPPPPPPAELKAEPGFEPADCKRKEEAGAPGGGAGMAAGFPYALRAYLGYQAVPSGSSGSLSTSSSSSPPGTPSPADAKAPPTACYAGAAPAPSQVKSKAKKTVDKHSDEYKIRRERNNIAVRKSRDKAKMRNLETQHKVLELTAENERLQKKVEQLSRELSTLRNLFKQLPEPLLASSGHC
# In short: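 HepG2 transiently transfected with multiplexed reporter units under cis-regulatory promoters reporting endogenous C/EBPb activity. After 24 h exposure, reporter mRNA assayed by RT-PCR, fluorescent labelling, HpaI digestion and capillary electrophoresis; bidirectional fitting versus DMSO.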
# [13] = ATG_CMV_CIS: Attagene CIS-FACTORIAL HepG2 Assay for human CMV (Internal Marker) (AID 2282928); settings: HepG2 CMV promoter reporter, transcription factor profiling; actives raise or lower the signal;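 further: endpoint acts as a background internal control marker rather than a target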
# In short: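 Readout: fluorescent reporter cDNA fragments separated by capillary electrophoresis after RT-PCR and HpaI cut. Cells: HepG2 carrying transfected cis-promoter reporter constructs, dosed 24 h. Endpoint serves as background internal-marker control, fit bidirectionally versus DMSO.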
# [14] = ATG_DR4_LXR_CIS: Attagene CIS-FACTORIAL HepG2 Assay for human Liver X Receptor (LXR), DR4 submotif (AID 2282929); settings: HepG2 Attagene DR4 cis-reporter, mRNA transcription; actives raise or lower the signal
# In short: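 DR4 cis-reporter in HepG2, 24 h exposure. Detection: RT-PCR, 6-FAM labelling, CE fragment analysis. Endpoint fitted bidirectionally, DMSO = baseline.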
# [15] = target: Aryl hydrocarbon receptor (Homo sapiens) (UniProt P35869); experiment: ATG_Ahr_CIS: Attagene CIS-FACTORIAL HepG2 Assay for human Aryl Hydrocarbon Receptor (Ahr) (AID 2282930); settings: HepG2 AhR cis-factorial reporter transcription; actives raise or lower the signal
# Sequence of Aryl hydrocarbon receptor (Homo sapiens) (P35869 whole entry, looked up): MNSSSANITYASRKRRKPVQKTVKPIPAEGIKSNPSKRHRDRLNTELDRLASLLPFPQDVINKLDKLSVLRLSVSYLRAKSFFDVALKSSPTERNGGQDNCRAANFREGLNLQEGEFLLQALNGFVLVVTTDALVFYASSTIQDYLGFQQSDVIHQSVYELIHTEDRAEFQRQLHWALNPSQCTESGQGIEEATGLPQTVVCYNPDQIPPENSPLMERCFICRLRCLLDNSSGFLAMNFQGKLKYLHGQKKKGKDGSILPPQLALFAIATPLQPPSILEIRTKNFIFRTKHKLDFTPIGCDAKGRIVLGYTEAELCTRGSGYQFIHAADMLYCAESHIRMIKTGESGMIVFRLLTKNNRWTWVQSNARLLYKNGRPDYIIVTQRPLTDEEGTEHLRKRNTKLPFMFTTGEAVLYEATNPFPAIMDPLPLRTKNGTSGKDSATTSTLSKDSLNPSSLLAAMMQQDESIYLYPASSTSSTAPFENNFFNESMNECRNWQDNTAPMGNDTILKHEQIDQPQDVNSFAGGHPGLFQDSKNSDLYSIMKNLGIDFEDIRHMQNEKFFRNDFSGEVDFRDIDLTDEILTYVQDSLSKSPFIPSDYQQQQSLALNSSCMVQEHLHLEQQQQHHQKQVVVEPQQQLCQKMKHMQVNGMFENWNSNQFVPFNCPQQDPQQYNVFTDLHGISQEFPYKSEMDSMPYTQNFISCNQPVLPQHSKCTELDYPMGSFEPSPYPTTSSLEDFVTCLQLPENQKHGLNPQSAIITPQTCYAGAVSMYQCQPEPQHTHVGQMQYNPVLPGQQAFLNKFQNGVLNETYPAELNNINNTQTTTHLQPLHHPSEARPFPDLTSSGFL
# In short: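 HepG2 cells transiently transfected with cis-element-driven multiplexed reporter units; endogenous AhR activity read as reporter mRNA 24 h after dosing, via RT-PCR, 6-FAM labelling, HpaI digestion and capillary electrophoresis. Bidirectional fit relative to DMSO.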
# [16] = ATG_AP_1_CIS: Attagene CIS-FACTORIAL HepG2 Assay for human Activator Protein 1 (AP-1) (AID 2282931); settings: HepG2 Attagene cis-factorial AP-1 reporter mRNA; actives raise or lower the signal
# In short: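 Cis-regulated reporter units transiently expressed in HepG2 report endogenous transcription-factor activity. Signal: reporter mRNA at 24 h, via RT-PCR and fluorescent capillary electrophoresis. Endpoint derived by bidirectional fitting, DMSO as negative control.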
# [17] = ATG_AP_2_CIS: Attagene CIS-FACTORIAL HepG2 Assay for human Activator Protein 2 (AP-2) (AID 2282932); settings: HepG2 AP-2 cis-reporter, Attagene transcription factor profiling; actives raise or lower the signal
# In short: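 Liver-derived HepG2 line, cis-reporter system measuring endogenous factors; 24 h dosing; reporter mRNA detected by fluorescent RT-PCR and capillary electrophoresis.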
# [18] = target: Transcription factor E2F1 (Homo sapiens) (UniProt Q01094); experiment: ATG_E2F_CIS: Attagene CIS-FACTORIAL HepG2 Assay for human E2F Transcription Factor 1 (AID 2282935); settings: HepG2 Attagene cis-reporter, E2F reporter RNA transcripts; actives raise or lower the signal
# Sequence of Transcription factor E2F1 (Homo sapiens) (Q01094 whole entry, looked up): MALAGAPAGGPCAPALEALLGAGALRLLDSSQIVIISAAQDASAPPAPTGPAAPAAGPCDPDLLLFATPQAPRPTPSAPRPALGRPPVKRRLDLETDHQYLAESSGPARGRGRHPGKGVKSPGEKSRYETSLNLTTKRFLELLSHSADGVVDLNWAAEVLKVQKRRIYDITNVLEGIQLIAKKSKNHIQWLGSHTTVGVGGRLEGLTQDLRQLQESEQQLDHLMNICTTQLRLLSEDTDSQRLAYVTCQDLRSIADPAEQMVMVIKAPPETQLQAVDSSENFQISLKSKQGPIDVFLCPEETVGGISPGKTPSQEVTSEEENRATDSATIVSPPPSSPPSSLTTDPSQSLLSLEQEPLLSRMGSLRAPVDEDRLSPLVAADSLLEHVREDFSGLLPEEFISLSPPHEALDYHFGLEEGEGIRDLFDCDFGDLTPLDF
# In short: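 Liver-derived HepG2 cells expressing transfected promoter-driven reporter units received test chemical for 24 hours. Signal gains or losses were fitted bidirectionally against DMSO.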
# [19] = target: Retinoic acid receptor alpha (Homo sapiens) (UniProt P10276); experiment: ATG_DR5_RAR_CIS: Attagene CIS-FACTORIAL HepG2 Assay for human Retinoic Acid Receptor Alpha (RARE), DR5 submotif (AID 2282934); settings: HepG2 Attagene cis-factorial RARE DR5 reporter, mRNA; actives raise or lower the signal
# Sequence of Retinoic acid receptor alpha (Homo sapiens) (P10276 whole entry, looked up): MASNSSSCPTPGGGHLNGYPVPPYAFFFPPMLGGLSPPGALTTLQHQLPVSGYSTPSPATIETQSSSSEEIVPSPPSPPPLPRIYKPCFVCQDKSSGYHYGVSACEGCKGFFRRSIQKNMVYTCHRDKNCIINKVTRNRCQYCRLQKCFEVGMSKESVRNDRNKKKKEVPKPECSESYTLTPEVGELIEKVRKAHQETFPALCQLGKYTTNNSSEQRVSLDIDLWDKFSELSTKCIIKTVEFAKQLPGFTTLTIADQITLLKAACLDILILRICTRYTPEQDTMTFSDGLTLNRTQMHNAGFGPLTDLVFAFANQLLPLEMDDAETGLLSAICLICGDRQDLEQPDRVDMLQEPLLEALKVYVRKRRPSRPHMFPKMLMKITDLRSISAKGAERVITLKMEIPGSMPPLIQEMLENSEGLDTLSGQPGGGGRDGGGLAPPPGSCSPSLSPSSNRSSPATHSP
# In short: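 HepG2 cells transiently transfected with multiplexed reporter units; DR5 cis-element drives reporter through endogenous transcription factors. After 24 h dosing, reporter mRNA quantified by RT-PCR, fluorescent labeling, HpaI digestion and capillary electrophoresis; bidirectional fitting versus DMSO.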
# [20] = ATG_BRE_CIS: Attagene CIS-FACTORIAL HepG2 Assay for human Bone Morphogenetic Protein (BMP) Response Element (BRE) (AID 2282933); settings: HepG2 BMP response element reporter, Attagene transcription factor profiling; actives raise or lower the signal
# In short: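 Read-out: reporter mRNA induction quantified by RT-PCR and capillary electrophoresis after 24 h chemical exposure of transfected HepG2 cells. Endogenous factor activity on the BMP response element; gain or loss fitted against DMSO baseline.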
compound,measurement,setting,value
CCN(CC)CCO,outcome,[1],inactive
same,outcome,[2],inactive
same,outcome,[3],inactive
same,outcome,[4],inactive
same,outcome,[5],inactive
same,outcome,[6],inactive
same,outcome,[7],inactive
same,outcome,[8],inactive
same,outcome,[9],inactive
same,outcome,[10],inactive
same,outcome,[11],inactive
same,outcome,[12],inactive
same,outcome,[13],inactive
same,outcome,[14],inactive
same,outcome,[15],inactive
same,outcome,[16],inactive
same,outcome,[17],inactive
same,outcome,[18],inactive
ClC1=C(Cl)C2(Cl)C3C(Cl)C=CC3C1(Cl)C2(Cl)Cl (centres undefined),AC50,[1],65.9 µM (active)
same,outcome,[2],inactive
same,AC50,[3],51.3 µM (active)
same,AC50,[4],88.5 µM (active)
same,AC50,[5],80.7 µM (active)
same,AC50,[6],84.8 µM (active)
same,outcome,[7],inactive
same,AC50,[8],63.7 µM (active)
same,AC50,[9],88.9 µM (active)
same,outcome,[10],inactive
same,outcome,[11],inactive
same,outcome,[12],inactive
same,AC50,[13],100 µM (active)
same,AC50,[14],40.1 µM (active)
same,outcome,[15],inactive
same,AC50,[16],154 µM (active)
same,outcome,[17],inactive
same,outcome,[19],inactive
same,outcome,[18],inactive
Clc1ccc(Cl)c(Cl)c1,outcome,[1],inactive
same,outcome,[2],inactive
same,outcome,[3],inactive
same,outcome,[4],inactive
same,outcome,[5],inactive
same,outcome,[6],inactive
same,outcome,[7],inactive
same,outcome,[8],inactive
same,outcome,[9],inactive
same,outcome,[11],inactive
same,outcome,[12],inactive
same,outcome,[13],inactive
same,outcome,[14],inactive
same,AC50,[15],77.8 µM (active)
same,outcome,[16],inactive
same,outcome,[17],inactive
same,outcome,[20],inactive
same,outcome,[19],inactive
Cc1ccc(N=C=O)cc1N=C=O,outcome,[1],inactive
same,outcome,[2],inactive
same,outcome,[3],inactive
same,outcome,[4],inactive
same,outcome,[5],inactive
same,outcome,[6],inactive
same,outcome,[7],inactive
same,outcome,[8],inactive
same,outcome,[9],inactive
same,outcome,[11],inactive
same,outcome,[12],inactive
same,outcome,[13],inactive
same,outcome,[14],inactive
same,outcome,[15],inactive
same,outcome,[16],inactive
same,outcome,[17],inactive
same,outcome,[19],inactive
CC(C)(C)C(O)(CCc1ccc(Cl)cc1)Cn1cncn1 (centres undefined),AC50,[1],111 µM (active)
same,outcome,[2],inactive
same,AC50,[3],99.6 µM (active)
same,AC50,[4],107 µM (active)
same,AC50,[5],113 µM (active)
same,AC50,[6],113 µM (active)
same,AC50,[7],108 µM (active)
same,AC50,[8],121 µM (active)
same,AC50,[9],105 µM (active)
same,outcome,[11],inactive
same,outcome,[12],inactive
same,AC50,[13],122 µM (active)
same,AC50,[14],152 µM (active)
same,AC50,[15],52.3 µM (active)
same,AC50,[16],140 µM (active)
same,outcome,[17],inactive
same,AC50,[20],147 µM (active)
same,outcome,[19],inactive
CC(C)(C)OOC(C)(C)CCC(C)(C)OOC(C)(C)C,outcome,[1],inactive
same,AC50,[2],52.8 µM (active)
same,AC50,[3],54.8 µM (active)
same,outcome,[4],inactive
same,outcome,[5],inactive
same,outcome,[6],inactive
same,outcome,[7],inactive
same,outcome,[8],inactive
same,outcome,[9],inactive
same,outcome,[10],inactive
same,outcome,[11],inactive
same,outcome,[12],inactive
same,AC50,[13],90.1 µM (active)
same,AC50,[14],100 µM (active)
same,AC50,[16],100 µM (active)
same,outcome,[17],inactive
same,outcome,[19],inactive
CC(C)(C)OOC(=O)c1ccccc1,AC50,[1],35.1 µM (active)
same,AC50,[3],23.1 µM (active)
same,outcome,[4],inactive
same,AC50,[5],16.4 µM (active)
same,AC50,[6],50 µM (active)
same,outcome,[7],inactive
same,AC50,[8],21.5 µM (active)
same,AC50,[9],54 µM (active)
same,outcome,[10],inactive
same,outcome,[11],inactive
same,outcome,[12],inactive
same,AC50,[13],74.8 µM (active)
same,outcome,[15],inactive
same,AC50,[16],130 µM (active)
same,outcome,[17],inactive
same,outcome,[20],inactive
same,outcome,[19],inactive
